Compound activity: PubChem, The Scripps Research Institute Molecular Screening Center
CHO-K1 Ca antag: counter-screen for M1 antagonists: effect in parental CHO-K1 cells | AID 602250 | inhibition, % at 3 µM | 0.6% of 360,000 active | ATP-induced calcium, Fluo-8 fluorescence;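 active means inhibition above a per-plate cutoff, the plate's mean sample inhibition plus 3 SD, cut at about 24% in these data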
CHRM1 antagonist: antagonists of human M1 muscarinic receptor; P11229; CHO-K1 hM1, Fluo-8 calcium fluorescence, ACh EC80 antagonist; inhibition, % at 3 µM; 1.3% of 360,000 active; AID 588852;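 active means percent inhibition above its own plate's cutoff, namely the mean of that plate's compound wells plus 3 SD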;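 further: peak over basal fluorescence ratio during 140 s after agonist addition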
Target sequence (P11229 whole entry, looked up): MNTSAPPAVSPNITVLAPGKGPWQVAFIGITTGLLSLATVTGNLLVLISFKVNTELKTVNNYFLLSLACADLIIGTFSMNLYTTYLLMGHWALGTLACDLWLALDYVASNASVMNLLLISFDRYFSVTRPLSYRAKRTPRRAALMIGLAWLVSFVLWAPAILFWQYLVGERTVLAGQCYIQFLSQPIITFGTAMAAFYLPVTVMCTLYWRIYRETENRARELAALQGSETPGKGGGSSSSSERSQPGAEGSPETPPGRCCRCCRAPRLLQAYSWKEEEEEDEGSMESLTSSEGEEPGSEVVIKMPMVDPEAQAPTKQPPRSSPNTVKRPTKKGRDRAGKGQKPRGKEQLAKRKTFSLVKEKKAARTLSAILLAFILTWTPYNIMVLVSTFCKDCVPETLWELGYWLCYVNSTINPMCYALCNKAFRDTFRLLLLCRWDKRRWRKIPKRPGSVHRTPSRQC
M1 PAM: positive allosteric modulators of human M1 muscarinic receptor | P11229 | CHO-K1 hM1, Fluo-8 calcium fluorescence, ACh EC20; 0% = ACh EC20, 100% = maximal ACh | activation, % at 3 µM | 0.088% of 360,000 active | AID 588819; in the data active means activation above about 19%, passing the limit was not always enough
M1 ag parental: nonselective activator or artifact in parental CHO-K1 cells; Fluo-8 calcium fluorescence; scaled to maximal ATP response, vehicle zero; activation, % at 3 µM; 0.48% of 360,000 active; in the data active means activation above about 15%;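 further: untransfected CHO-K1 host cells lacking M1 receptor as counterscreen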
CHO-K1 Ca PAM: nonselective activator or artifact in parental CHO-K1 calcium assay. activation, % at 3 µM. ATP EC20, Fluo-8 calcium fluorescence; 0% at ATP EC20, 100% at ATP max. 0.02% of 360,000 active. AID 602247;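 active means activation above the run cutoff, the mean activation of all test compounds plus 3 SD, cut at about 40% in these data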;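 further: peak over basal fluorescence ratio in a 140 s read after ATP addition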
M1 ag: activates human CHRM1 receptor | P11229 | CHO-K1 hM1, Fluo-8 calcium fluorescence, agonist mode; 0% DMSO, 100% acetylcholine EC100 | activation, % at 3 µM | 0.33% of 360,000 active;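 active means activation above the run's mean compound activation plus 3 SD, cut at about 16% in these data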;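 further: peak over basal fluorescence ratio within a 140 s kinetic read after compound addition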
Large screens that a line does not name were inactive. A selection: hits, their analogues and other compounds. The true share with any hit is near 2.3%.

COc1ccc(CC(=O)Nc2ccc(NC(=O)c3ccccc3F)cc2)cc1	M1 ag 27.5
COc1ccccc1NS(=O)(=O)c1cccc(NC(=O)Nc2cccc(Cl)c2)c1	CHO-K1 Ca antag 34
Cc1cc(SCC(=O)Nc2c(C)n(C)n(-c3ccccc3)c2=O)nc2ccccc12	none
CN(C)CCCN1c2ccccc2Sc2ccc3ccccc3c21	CHRM1 antagonist 82
CN(C)CCC#CC(O)(c1ccccc1)c1ccccc1	CHRM1 antagonist 65
CCN(Cc1ccccc1)C(=O)CN1C(=O)COc2ccc(S(=O)(=O)N3CCCCCC3)cc21	none
Cc1ccc(Cl)cc1N1CCN(C(=O)C2CCN(S(=O)(=O)c3c(C)nn(C)c3C)CC2)CC1	CHRM1 antagonist 21.7
COCc1cc(C)nc(SCC(=O)Nc2ccccc2N2CCOCC2)c1C#N	none
CCCCn1c(N)c(N(CC)C(=O)c2c(C)noc2C)c(=O)[nH]c1=O	none
Cc1ccc(O)c(C(=O)c2cc(C#N)c(=O)n(-c3nccs3)c2)c1	M1 ag parental 40, M1 ag 22
CN1CCN(c2nc(-c3ccco3)cc(C(F)(F)F)n2)CC1	CHRM1 antagonist 60
Cc1nc2ccccc2c2c(N)c3ccccc3n12	M1 ag parental 17
O=C(O)c1ccccc1/C=N/NC(=O)C1CCCCC1	none
COc1ccccc1NC(=S)N(Cc1ccccn1)Cc1ccccc1Cl	CHO-K1 Ca antag 36
O=C(COc1c(F)c(F)cc(F)c1F)NC(=O)NC1CCCC1	CHRM1 antagonist 31
OC(COC(c1ccc(F)cc1)c1ccc(F)cc1)CN1CCCC(C(F)(F)F)C1 (stereo not given)	none
COc1ccc(O)c(CN2CCN(C/C=C/c3ccccc3)CC2)c1	none
CC(C)(C)c1ccc(CC(=O)N2CCC2(C)C(=O)Nc2ccc3[nH]ncc3c2)cc1 (stereo not given)	none
CCOc1ccccc1-n1c(SC(C)C(=O)NCC2CCCO2)nc2ccccc2c1=O (stereo not given)	M1 ag 30
Cc1[nH]c(=S)[nH]c(=O)c1Cc1c(O)ccc2ccccc12	M1 PAM 27.4, M1 ag 35.0
Cc1noc(C)c1S(=O)(=O)NCc1ccc(CN(C)C)cc1	none
COC(=O)c1ccsc1NC(=O)CN1CCN(c2ccc(F)cc2)CC1	none
CCCC1c2ccc(C)n2CCN1C(=O)Nc1ccc(F)cc1 (stereo not given)	none
OC(c1cc(C(F)(F)F)nc2c(Cl)cc(Cl)cc12)C1CCCCN1 (stereo not given)	M1 ag parental 17.7
O=C(NCc1nc(-c2ccc(C(F)(F)F)cc2)no1)Nc1cc(Cl)cc(Cl)c1	CHO-K1 Ca antag 35
COc1cccc(C(=O)Nc2ccccc2N2CCOCC2)c1	CHO-K1 Ca antag 68, M1 ag parental 91
CCOC(=O)c1c(NC(=O)CSc2n[nH]c(CNc3ccccc3)n2)sc(C)c1C	none
CN(CC(=O)Nc1ccc(F)c(F)c1F)C(=O)C1CCCC1	none
CSc1ccccc1C(=O)N1CCC2(CC1)CC(=O)c1ccccc1O2	none
Cc1occc1C(=O)NN1C(=O)C2C3CCC(O3)C2C1=O (stereo not given)	none
CC(C)CSC1=NSC2=NC(=O)/C(=C\c3coc4ccccc4c3=O)C(=N)N12	CHO-K1 Ca antag 60, CHRM1 antagonist 60, M1 ag parental 107, M1 ag 143
CC1CCCN(CCOCCOc2ccc(Br)cc2Cl)C1 (stereo not given)	CHRM1 antagonist 42
O=C1OC(c2ccc(F)cc2)CC1CN1CCOCC1 (stereo not given)	none
CCC1c2ccc(C)n2CCN1C(=O)Nc1ccc(F)cc1 (stereo not given)	CHO-K1 Ca antag 26
COc1cccc(CN2CCc3ccc(NC(=O)CCc4ccc(C)cc4)cc3C2)c1O	CHRM1 antagonist 38.4
COc1ccc2c(c1)C1(Nc3ccccc3-c3nc4ccccc4n31)C(=O)N2 (stereo not given)	M1 ag parental 37
CC(C)(C(N)=O)c1ccccc1	none
CC(C)(C)n1nnnc1C(c1cccs1)N(Cc1cccnc1)Cc1ccco1 (stereo not given)	CHRM1 antagonist 98
CCOC(=O)N1CCN(c2nc(-c3ccco3)cc(C(F)(F)F)n2)CC1	none
CCN(CC1CCCN(CCc2cccc(F)c2)C1)C(=O)c1ccoc1C (stereo not given)	none
